# Data reported in PubChem BioAssay (NCATS).
# Results filed as inconclusive are left out. Where a call stands in place of a potency, no number is given. The source made the active and inactive calls. The call rests on the fitted dose curve; in most records, active means well fitted curve in the direction sought with a large enough effect; inconclusive means small, poorly fitted or top-dose-only effect, or another doubt; inactive means no such curve, though single readings can be large; an effect the other way counts as inactive or inconclusive. Numbered stars: 1 amine (or outer) side, 2 acyl side, 3 side chain; on linkers, the order of the positions; unused ones are H or OH. Bridge positions count the residues as written; N and C are the ends. Square brackets hold non-standard residues; d marks the D form. Peptide text beside a SMILES is read from it. I, II: the chains in the order shown. Actinocin(9to1) = Cc1c2oc3c(C)ccc(C(=O)[*:1])c3nc-2c(C(=O)[*:2])c(N)c1=O; NMeV = CN[C@H](C(=O)O)C(C)C; Sar = CNCC(=O)O
# Tests used:
# [1] = qHTS of pediatric cancer cell lines to identify multiple opportunities for drug repurposing: Confirmatory screen for SK-N-SH cells (AID 1347129);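 further: cells exposed to compound for 48 h before viability read; nearly all actives have a fitted effect of over 60% in size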; further: potency means the concentration at half of the fitted maximal effect
# Summary of the method: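 Cells (500-1,000/well) rested 5 h, then received compounds for 48 h; metabolically active cells were measured by CellTiter-Glo luminescence. Final concentrations spanned up to 46 µM (MIPE, 11-point) or 0.59 nM-46 µM (NPC, 8-point) in primary screens, 11-point in follow-ups.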
# Furin (Homo sapiens) = Furin (Homo sapiens) (UniProt P09958); experiment: Furin counterscreen qHTS for Zika virus inhibitors (AID 1347149); further: nearly all actives have a fitted effect of over 70% in size; further: potency means the concentration at half of the fitted maximal effect
# Summary of the method: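 Counterscreen measures cleavage of 2 microM BOC-RVRR-AMC, below its ~15 microM Km, by 5 nM full-length human furin at pH 7.0 after a 15-min compound preincubation. Inhibition derives from the 15-min fluorescence increase at 37C.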
# [2] = tested on: Zika virus NS2B-NS3 protease; experiment: Primary screen GU AMC qHTS for Zika virus inhibitors (AID 1347154); further: nearly all actives have a fitted effect of over 70% in size; further: potency means the concentration at half of the fitted maximal effect
# Summary of the method: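 Fluorogenic AMC-substrate cleavage by noncovalent NS2B-NS3 protease complex (25 nM, pH 8.0 Tris buffer with Tween 20) followed for 15 minutes at room temperature (~20% conversion). Percent inhibition from ex340/em450 signal change, fitted by 4-parameter Hill equation.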
# [3] = tested on: Zika virus NS2B-NS3 protease (linked); experiment: 384 well plate NINDS AMC confirmatory qHTS for Zika virus inhibitors (AID 1347163);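 further: linked protease at 5 30 or 60 nM final depending on run; fluorescence of AMC released from Ac-VKTGKR-AMC peptide cleaved by the protease; top concentration of the series differs between compounds; nearly all actives have a fitted effect of over 50% in size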
# Summary of the method: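 Fluorescence at 355/460 nm was read after 25 minutes of cleavage of 30 microM Ac-VKTGKR-AMC at room temperature, in the dark. Before substrate addition, compounds (up to 1 mM final) sat ~15 minutes with 5, 30 or 60 nM linked protease. Signals were normalized to no-enzyme and no-inhibitor wells.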
# [4] = tested on: Zika virus NS2B-NS3 protease (linked construct); experiment: 384 well plate NINDS Rhodamine confirmatory qHTS for Zika virus inhibitors (AID 1347164);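 further: fluorescence from protease cleavage of Ac-LKRR-rhodamine 110 substrate; nearly all actives have a fitted effect of over 65% in size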; further: potency means the concentration at half of the fitted maximal effect
# Summary of the method: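 Fluorescence at 485/538 nm was measured 25 minutes after adding 10 microM Ac-LKRR-Rd substrate, in the dark at room temperature. The protease (5, 30 or 60 nM final) had been preincubated ~15 minutes with compound; aprotinin as control.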
# [5] = Vero cells viability qHTS for Zika virus inhibitors (AID 1347167); further: potency means the concentration at half of the fitted maximal effect
# Summary of the method: (§1)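 Luminescent ATP readout (CellTiter Glo) after 30 min at 37 degrees C gives viability; cells in DMEM + 4% FBS were treated 24 to 48 hours with compound, following overnight attachment.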
# [6] = HepG2 cells viability qHTS for Zika virus inhibitors (AID 1347168); further: potency means the concentration at half of the fitted maximal effect
# Summary of the method: as §1
# [7] = Tertiary RLuc qRT-PCR qHTS assay for Zika virus inhibitors (AID 1347169); further: potency means the concentration at half of the fitted maximal effect; nearly all actives have a fitted effect of over 55% in size
# Summary of the method: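 Orthogonal cell-based readout: luminescence measured 1-1.5 hrs after adding live-cell Renilla substrate to Vero cells that had been infected with ZIKV-RLuc (MOI 1-2) post-compound, incubated 48-72 hrs at 37 degrees C.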
# [8] = ZIKV-mCherry secondary qHTS for Zika virus inhibitors (AID 1347158); further: top concentration of the series differs between compounds
# Summary of the method: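 Percent infection is the share of Hoechst-identified Vero nuclei with mCherry signal above 450 RFU (3 SD over negative controls). Cells were infected with recombinant ZIKV-mCherry at MOI 1 after compound addition and imaged 48–72 h later.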
# [9] = biological target: N-terminal Xaa-Pro-Lys N-methyltransferase 1 (Homo sapiens) (UniProt Q9BV86); experiment: qHTS Assay for Inhibitors of N-terminal methyltransferase 1 (NTMT1): LOPAC validation of the NTMT1 SAHH-coupled ThioGlo3 Assay (AID 1347143);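 further: SAH from peptide methylation measured as thiol fluorescence via SAHH coupling and ThioGlo3; nearly all actives have a fitted effect of over 70% in size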; further: potency means the concentration at half of the fitted maximal effect
# Summary of the method: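 NTMT1 125nM + cpds (various conc.), 1 min RT; add SAM 100uM/SAHH 10uM/ThioGlo3 15uM (addition mix). SAHH-coupled thiol detection, Ex340/Em450, t0 and 30 min RT; signal normalized to background. LOPAC 1280-cpd pilot.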
# [10] = biological target: Lysine-specific demethylase 5B (Homo sapiens) (UniProt Q9UGL1); experiment: Optimization screen for KDM5B Histone Demethylases FDH coupled qHTS against the LOPAC library (AID 1347166)
# Summary of the method: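 KDM5BDeltaAP (200nM final) in 50mM HEPES pH 7.5, 0.01% Tween-20 was preincubated with compound for 10 min at room temperature. A substrate mix of 12.5uM H3K4Me3, 25uM a-ketoglutarate, ascorbate, Fe2+, NAD+ and formaldehyde dehydrogenase was then added. NADH fluorescence (340/450 nm) was read initially and after 30 min.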
# [11] = tested on: Zika virus NS2B-NS3 protease (linked construct); experiment: Confirmatory screen NINDS AMC qHTS for Zika virus inhibitors (AID 1347152); further: top concentration of the series differs between compounds; nearly all actives have a fitted effect of over 70% in size
# Summary of the method: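 IC50s from 4-parameter Hill fits of percent inhibition, based on AMC fluorescence gain (340/450 nm) over 15 min with 10 microM Bz-Nle-KRR-AMC. Enzyme: 1 nM linked NS2B-NS3 in Tris-HCl pH 8.0; 15-min compound preincubation.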
# [12] = tested on: Zika virus NS2B-NS3 protease (unlinked complex); experiment: Confirmatory screen GU AMC qHTS for Zika virus inhibitors (AID 1347153); further: nearly all actives have a fitted effect of over 70% in size
# Summary of the method: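 Noncovalent NS2B hydrophilic domain/NS3 protease complex (25 nM) in 10 mM Tris-HCl pH 8.0, 0.01% Tween 20 was preincubated 15 min at room temperature with compounds. Then 10 µM AMC substrate (Km 18.3 µM) was added; fluorescence was read over 15 min and fitted to a 4-parameter Hill equation.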
# [13] = Confirmatory screen NINDS Rhodamine qHTS for Zika virus inhibitors (AID 1347161);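 further: purified Zika NS2B-NS3 protease with linked NS2B cofactor domain and Rhodamine110 peptide substrate; series mostly up to about 110 µM; nearly all actives have a fitted effect of over 60% in size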
# Summary of the method: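 Percent inhibition, normalized to uninhibited and enzyme-free controls, is fitted to a 4-parameter Hill equation. Fluorescence change comes from a 15-min cleavage of 1.5 microM bis-peptide Rhodamine110 substrate by 25 nM linked NS2B-NS3 at room temperature.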
# [14] = tested on: Zika virus NS2B-NS3 protease (unlinked complex); experiment: Primary screen GU Rhodamine qHTS for Zika virus inhibitors: Unlinked NS2B-NS3 protease assay (AID 1347159); further: nearly all actives have a fitted effect of over 60% in size
# Summary of the method: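 Buffer 10 mM Tris-HCl pH 8.0, 0.01% Tween 20. Unlinked protease 25 nM; compound preincubation 15 min, RT, protected from light. Substrate Rhod110, 1.5 microM; ~15% conversion in 15 min.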
# [15] = tested on: Zika virus NS2B-NS3 protease (linked construct); experiment: Primary screen NINDS Rhodamine qHTS for Zika virus inhibitors (AID 1347160); details: outcome: dose series up to 57.1 µM; further: nearly all actives have a fitted effect of over 55% in size
# Summary of the method: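 Aprotinin served as in-plate control. Conditions: 25 nM linked NS2B-NS3, pH 8.0 Tris buffer, titrated compounds, 15 min preincubation and 15 min reaction with 1.5 microM Rhod110 substrate at room temperature.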
# Sequence of N-terminal Xaa-Pro-Lys N-methyltransferase 1 (Homo sapiens) (Q9BV86 whole entry, looked up): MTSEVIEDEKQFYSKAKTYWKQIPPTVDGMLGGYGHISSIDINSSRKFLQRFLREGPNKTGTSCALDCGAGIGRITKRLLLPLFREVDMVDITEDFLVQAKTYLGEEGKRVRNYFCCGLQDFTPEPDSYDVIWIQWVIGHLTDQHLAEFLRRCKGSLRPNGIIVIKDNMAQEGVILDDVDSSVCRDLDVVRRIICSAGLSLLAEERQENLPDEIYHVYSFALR
# Sequence of Furin (Homo sapiens) (P09958 whole entry, looked up): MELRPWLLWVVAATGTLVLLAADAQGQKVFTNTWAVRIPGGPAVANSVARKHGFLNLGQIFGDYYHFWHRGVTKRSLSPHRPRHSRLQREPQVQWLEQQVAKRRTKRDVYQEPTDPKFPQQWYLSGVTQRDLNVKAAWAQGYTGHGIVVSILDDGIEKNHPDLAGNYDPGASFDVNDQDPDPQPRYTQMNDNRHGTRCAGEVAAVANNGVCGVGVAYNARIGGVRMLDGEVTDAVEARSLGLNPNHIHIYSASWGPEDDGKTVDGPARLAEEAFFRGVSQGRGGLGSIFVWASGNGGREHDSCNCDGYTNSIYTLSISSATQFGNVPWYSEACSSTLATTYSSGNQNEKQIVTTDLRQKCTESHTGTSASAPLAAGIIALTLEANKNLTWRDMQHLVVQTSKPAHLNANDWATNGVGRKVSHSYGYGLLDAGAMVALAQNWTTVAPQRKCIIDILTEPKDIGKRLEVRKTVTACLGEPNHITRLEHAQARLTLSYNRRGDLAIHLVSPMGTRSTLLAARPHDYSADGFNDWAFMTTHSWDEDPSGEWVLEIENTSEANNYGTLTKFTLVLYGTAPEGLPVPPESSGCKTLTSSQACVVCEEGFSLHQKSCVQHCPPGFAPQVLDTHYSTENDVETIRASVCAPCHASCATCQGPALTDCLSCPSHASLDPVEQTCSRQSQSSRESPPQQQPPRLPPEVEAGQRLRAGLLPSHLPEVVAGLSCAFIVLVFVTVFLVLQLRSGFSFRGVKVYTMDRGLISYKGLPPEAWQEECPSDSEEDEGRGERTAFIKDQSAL
# Sequence of Lysine-specific demethylase 5B (Homo sapiens) (Q9UGL1 whole entry, looked up): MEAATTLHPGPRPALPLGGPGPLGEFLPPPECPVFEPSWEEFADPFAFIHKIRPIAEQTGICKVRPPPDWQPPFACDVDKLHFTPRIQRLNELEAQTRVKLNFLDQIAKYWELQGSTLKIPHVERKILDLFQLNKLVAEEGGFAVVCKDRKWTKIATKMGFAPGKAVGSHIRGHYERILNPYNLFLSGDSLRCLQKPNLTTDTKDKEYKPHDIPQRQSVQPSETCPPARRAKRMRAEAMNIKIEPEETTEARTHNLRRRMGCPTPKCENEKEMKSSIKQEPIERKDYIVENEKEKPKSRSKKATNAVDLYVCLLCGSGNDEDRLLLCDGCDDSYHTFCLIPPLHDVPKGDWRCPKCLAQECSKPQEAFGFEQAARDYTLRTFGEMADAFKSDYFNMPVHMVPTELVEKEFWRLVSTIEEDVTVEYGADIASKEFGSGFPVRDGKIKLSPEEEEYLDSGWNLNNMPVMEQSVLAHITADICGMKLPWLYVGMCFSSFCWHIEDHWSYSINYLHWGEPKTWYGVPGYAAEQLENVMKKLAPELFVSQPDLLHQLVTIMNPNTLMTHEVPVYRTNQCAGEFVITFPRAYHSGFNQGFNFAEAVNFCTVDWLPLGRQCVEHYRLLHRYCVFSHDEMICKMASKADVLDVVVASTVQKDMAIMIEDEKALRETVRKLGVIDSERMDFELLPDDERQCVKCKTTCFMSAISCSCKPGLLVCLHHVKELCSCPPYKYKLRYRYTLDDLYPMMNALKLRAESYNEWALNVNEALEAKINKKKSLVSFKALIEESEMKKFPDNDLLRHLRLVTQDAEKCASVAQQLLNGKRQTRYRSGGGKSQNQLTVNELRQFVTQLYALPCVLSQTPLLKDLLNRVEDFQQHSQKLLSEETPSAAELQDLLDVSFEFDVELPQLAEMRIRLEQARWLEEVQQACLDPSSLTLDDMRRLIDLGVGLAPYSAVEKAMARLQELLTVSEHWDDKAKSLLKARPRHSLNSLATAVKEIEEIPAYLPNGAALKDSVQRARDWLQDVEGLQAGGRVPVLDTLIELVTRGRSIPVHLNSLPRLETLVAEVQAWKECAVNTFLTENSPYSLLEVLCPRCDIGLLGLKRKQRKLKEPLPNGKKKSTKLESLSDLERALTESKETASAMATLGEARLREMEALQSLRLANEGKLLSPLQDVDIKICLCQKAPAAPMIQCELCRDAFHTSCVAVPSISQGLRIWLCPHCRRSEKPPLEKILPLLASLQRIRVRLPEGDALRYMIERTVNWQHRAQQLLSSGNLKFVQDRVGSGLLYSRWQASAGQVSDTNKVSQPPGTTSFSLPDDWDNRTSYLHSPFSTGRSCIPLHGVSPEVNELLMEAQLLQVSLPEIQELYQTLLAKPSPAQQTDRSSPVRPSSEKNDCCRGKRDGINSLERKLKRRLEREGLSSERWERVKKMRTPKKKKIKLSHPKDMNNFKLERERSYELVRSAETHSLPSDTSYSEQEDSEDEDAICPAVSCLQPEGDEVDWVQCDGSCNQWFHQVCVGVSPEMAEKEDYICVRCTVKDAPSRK
compound,measurement,setting,value
COc1c(C)c2c(c(O)c1C/C=C(\C)CCC(=O)O)C(=O)OC2,Potency,[1],18.7 µM (active)
same,Potency,Furin (Homo sapiens),inactive
same,Potency,[2],inactive
same,outcome,[3],inactive
same,Potency,[4],inactive
same,Potency,[5],inactive
same,Potency,[6],inactive
same,Potency,[7],0.739 µM (active)
CCCCC(CC)CN=C(N)NC(N)=NCCCCCCN=C(N)NC(N)=NCC(CC)CCCC (stereo unspecified),Potency,[1],11.8 µM (active)
same,Potency,Furin (Homo sapiens),21.5 µM (active)
same,Potency,[8],inactive
same,Potency,[4],39.8 µM (active)
same,Potency,[5],29.4 µM (active)
same,Potency,[6],13.1 µM (active)
same,Potency,[7],3.7 µM (active)
CCCn1c(=O)[nH]c(=O)c2[nH]cnc21,Potency,[9],inactive
same,outcome,[10],inactive
NC(CO)(CO)CO,Potency,[1],inactive
same,Potency,[2],inactive
COCc1c(C(C)C)nc(C(C)C)c(/C=C/[C@@H](O)C[C@@H](O)CC(=O)O)c1-c1ccc(F)cc1,Potency,[1],0.418 µM (active)
C[C@@H]1C[C@H]2[C@@H]3CCC4=CC(=O)C=C[C@]4(C)[C@@]3(F)[C@@H](O)C[C@]2(C)[C@H]1C(=O)CO,Potency,[1],inactive
same,Potency,[2],inactive
CCOc1ccc2nc3cc(N)ccc3c(N)c2c1,Potency,[1],14.8 µM (active)
same,Potency,[2],31.6 µM (active)
CC(=O)Oc1ccc(C(c2ccc(OC(C)=O)cc2)c2ccccn2)cc1,Potency,[1],inactive
"Cc1c2oc3c(C)ccc(C(=O)N[C@@H]4C(=O)N[C@H](C(C)C)C(=O)N5CCC[C@H]5C(=O)N(C)CC(=O)N(C)[C@@H](C(C)C)C(=O)O[C@@H]4C)c3nc-2c(C(=O)N[C@@H]2C(=O)N[C@H](C(C)C)C(=O)N3CCC[C@H]3C(=O)N(C)CC(=O)N(C)[C@@H](C(C)C)C(=O)O[C@@H]2C)c(N)c1=O (I: T[dV]P[Sar][NMeV] / II: T[dV]P[Sar][NMeV]; ester I:1-I:C, II:1-II:C; linker I:N-II:N via Actinocin(9to1))",Potency,[1],0.0118 µM (active)
same,Potency,[11],inactive
same,Potency,[12],inactive
same,Potency,[2],inactive
same,Potency,[13],inactive
same,Potency,[5],inactive
same,Potency,[6],inactive
same,Potency,[7],0.165 µM (active)
C[C@@H]1C[C@H]2[C@@H]3C[C@H](F)C4=CC(=O)C(Cl)=C[C@]4(C)[C@@]3(F)[C@@H](O)C[C@]2(C)[C@@]1(O)C(=O)CO,Potency,[1],inactive
same,Potency,[2],inactive
CC(=O)OCC(=O)[C@@]1(OC(C)=O)[C@@H](C)C[C@H]2[C@@H]3C[C@H](F)C4=CC(=O)C=C[C@]4(C)[C@@]3(F)[C@@H](O)C[C@@]21C,Potency,[1],inactive
same,Potency,[2],inactive
CCCCC(=O)O[C@]1(C(=O)CO)CC[C@H]2[C@@H]3CCC4=CC(=O)CC[C@]4(C)[C@H]3[C@@H](O)C[C@@]21C,Potency,[1],inactive
same,Potency,[2],inactive
CC1(C)O[C@@H]2C[C@H]3[C@@H]4C[C@H](F)C5=CC(=O)CC[C@]5(C)[C@H]4[C@@H](O)C[C@]3(C)[C@]2(C(=O)CO)O1,Potency,[1],inactive
same,Potency,[2],inactive
CC(=O)OCC(=O)[C@@]12OC(C)(C)O[C@@H]1C[C@H]1[C@@H]3C[C@H](F)C4=CC(=O)C=C[C@]4(C)[C@@]3(F)[C@@H](O)C[C@@]12C,Potency,[1],inactive
same,Potency,[2],inactive
CC(C)(C(=O)c1cccnc1)c1cccnc1,Potency,[1],inactive
same,Potency,[2],inactive
C[C@]12CCC(=O)C=C1CC[C@H]1[C@@H]3CC[C@](O)(C(=O)CO)[C@@]3(C)C[C@H](O)[C@@]12F,Potency,[1],inactive
CC(=O)[C@H]1CC[C@H]2[C@@H]3C[C@H](C)C4=CC(=O)CC[C@]4(C)[C@H]3[C@@H](O)C[C@]12C,Potency,[1],inactive
same,Potency,[2],inactive
CCCCCCC[N+](CC)(CC)CCCCc1ccc(Cl)cc1,Potency,[1],20.9 µM (active)
same,Potency,[2],inactive
NC(=O)CC[C@@H]1NC(=O)[C@H](Cc2ccccc2)NC(=O)[C@H](Cc2ccc(O)cc2)NC(=O)CCSSC[C@@H](C(=O)N2CCC[C@H]2C(=O)N[C@@H](CCCN=C(N)N)C(=O)NCC(N)=O)NC(=O)[C@H](CC(N)=O)NC1=O,Potency,[1],inactive
same,Potency,[2],inactive
Oc1ccc(O)cc1,Potency,[1],inactive
same,Potency,[9],31.6 µM (active)
same,Potency,[2],inactive
COc1cccc2c1C(=O)c1c(O)c3c(c(O)c1C2=O)C[C@@](O)(C(=O)CO)C[C@@H]3O[C@H]1C[C@H](N)[C@H](O)[C@H](C)O1,Potency,[1],1.32 µM (active)
same,Potency,[2],inactive
CN(C)C(=S)SC(=S)N(C)C,Potency,[1],inactive
CC(C)C[C@H]1C(=O)N2CCC[C@H]2[C@]2(O)O[C@](NC(=O)[C@@H]3C=C4c5cccc6[nH]c(Br)c(c56)C[C@H]4N(C)C3)(C(C)C)C(=O)N12,Potency,[9],56.2 µM (active)
same,Potency,[11],inactive
same,Potency,[12],inactive
same,Potency,[13],inactive
same,Potency,[5],inactive
same,Potency,[6],inactive
C[n+]1c2cc(N)ccc2cc2ccc(N)cc21 (tested in a mixture with another compound),Potency,[1],8.33 µM (active)
CN(C)/N=N/c1nc[nH]c1C(N)=O,Potency,[1],inactive
same,Potency,[2],inactive
CC(CCc1ccccc1)NCC(O)c1ccc(O)c(C(N)=O)c1 (stereo unspecified),Potency,[9],56.2 µM (active)
same,outcome,[14],inactive
same,outcome,[15],inactive
C=C1C[C@H]2[C@@H]3C=C(C)C4=CC(=O)CC[C@]4(C)[C@H]3CC[C@]2(C)[C@@]1(OC(C)=O)C(C)=O,Potency,[1],inactive
CC(=O)OCC(=O)[C@@]1(O)CC[C@H]2[C@@H]3CCC4=CC(=O)C=C[C@]4(C)[C@H]3[C@@H](O)C[C@@]21C,Potency,[1],inactive
same,Potency,[2],inactive
same,outcome,[14],inactive
same,outcome,[15],inactive
C[C@H]1C[C@H]2[C@@H]3CCC4=CC(=O)C=C[C@]4(C)[C@@]3(Cl)[C@@H](O)C[C@]2(C)[C@@]1(O)C(=O)CO,Potency,[1],inactive
